In PubChem BioAssay (NCATS):
Inconclusive results are not listed. Unless noted, calls follow the shape of the dose curve; as a rule, active = well fitted curve in either direction with a large enough effect (not every such curve was filed as active); inconclusive = small, poorly fitted or top-dose-only effect, or another doubt; inactive = flat fitted curve, though single readings scatter.

What was measured:
[1] = AP1 Signaling Pathway (AID 357); conditions: ME-180 AP-1-bla reporter, EGF-induced, beta-lactamase ratio, 5 h; at 17.2 µM (top of the series) unless noted;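 also: ME-180 reporter cells stimulated with EGF at its EC50 level; % is scaled to controls: 0 for no effect and ±100 for the full control effect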
Outline: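 Titration-series screen for positive or negative modulators of EC50 EGF-induced signaling in ME-180 cells carrying an AP-1-driven beta-lactamase reporter. After 5 hours at 37 degrees Celsius, CCF4 460nm/530nm emission ratio gave %Activity; AC50 values derived.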

[2] = NFAT Signaling Pathway (AID 444); conditions: Jurkat NFAT-bla M1, carbachol, beta-lactamase ratio, 5 h; at 17.2 µM (top of the series) unless noted;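 also: carbachol stimulus at about its EC50 of 1 µM final; % is scaled to controls: 0 for no effect and ±100 for the full control effect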
Outline: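 Read-out: CCF4 FRET ratio (460 nm/530 nm) after 1 h RT dye loading, used for %activity and AC50 from titration series. Cells: Jurkat NFAT-β-lactamase/M1 line, treated with compound plus 1 uM carbachol for 5 h, 37 °C.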

[3] = Stat Signaling Pathway (AID 446); conditions: ME-180 SIE beta-lactamase reporter, IL-6 stimulated, 5 h; at 17.2 µM (top of the series) unless noted;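 also: ME-180 cervical cancer cells given 40 pM IL-6 alongside compound; SIE-controlled beta-lactamase reporter measured as 460/530 nm FRET emission ratio; % is scaled to controls: 0 for no effect and ±100 for the full control effect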
Outline: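 ME-180 SIE-bla cells; overnight plating; cpd + IL-6 40 pM, 5 h, 37 C; LiveBLAzer 2.5 h RT; 460/530 nm emission ratio. Normalized to 300 pM IL-6 and 125 nM JAK inhibitor controls.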

[4] = biological target: Glucocorticoid receptor (Homo sapiens) (UniProt P04150); experiment: GR-GFP Redistribution (AID 450;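 active = compounds whose dose series gives a full or clear partial fitted curve of increased nuclear translocation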; also: potency is read from the fitted curve at half-maximal effect)
Chain of Glucocorticoid receptor (Homo sapiens) (P04150 whole entry, looked up): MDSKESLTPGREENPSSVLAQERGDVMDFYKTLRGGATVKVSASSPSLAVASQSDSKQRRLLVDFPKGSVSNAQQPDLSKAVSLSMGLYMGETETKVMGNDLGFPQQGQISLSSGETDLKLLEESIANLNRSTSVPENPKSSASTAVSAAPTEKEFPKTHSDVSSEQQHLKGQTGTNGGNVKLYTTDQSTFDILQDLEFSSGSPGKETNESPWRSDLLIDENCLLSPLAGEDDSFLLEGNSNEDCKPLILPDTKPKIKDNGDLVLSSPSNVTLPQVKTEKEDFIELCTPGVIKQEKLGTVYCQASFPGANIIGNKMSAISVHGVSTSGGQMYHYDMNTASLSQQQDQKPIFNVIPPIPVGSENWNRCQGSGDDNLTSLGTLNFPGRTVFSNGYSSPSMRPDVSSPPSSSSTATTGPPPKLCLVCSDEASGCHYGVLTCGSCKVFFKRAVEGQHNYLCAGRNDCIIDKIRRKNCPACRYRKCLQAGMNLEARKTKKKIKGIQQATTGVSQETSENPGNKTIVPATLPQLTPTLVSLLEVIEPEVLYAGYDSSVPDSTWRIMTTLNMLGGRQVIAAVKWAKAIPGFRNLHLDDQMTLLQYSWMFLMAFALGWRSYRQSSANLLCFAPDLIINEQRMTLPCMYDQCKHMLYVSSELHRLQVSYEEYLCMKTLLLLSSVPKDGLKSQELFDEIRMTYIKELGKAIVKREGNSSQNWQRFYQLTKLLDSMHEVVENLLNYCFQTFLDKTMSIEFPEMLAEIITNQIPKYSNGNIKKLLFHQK

CN(C)CCCNCCCCNC(=O)/C=N/O
inactive: activity change, negative = inhibition [1] 5.81% | activity change, negative = inhibition [2] 11.9% | activity, negative = inhibition [3] -0.521% | Potency [4] > 20.6 µM

C(=N\n1cnnc1)/c1cccc(Oc2ccccc2)c1
inactive: activity change, negative = inhibition [1] -3.86% | activity change, negative = inhibition [2] -2.39% | activity, negative = inhibition [3] -17.8% | Potency [4] > 20.6 µM

COc1ccc(/C(O)=C2/C(=O)C(=O)N(Cc3ccco3)C2c2cccs2)cc1 (stereo not given)
inactive: activity change, negative = inhibition [1] 7% | activity change, negative = inhibition [2] -13.1% | activity, negative = inhibition [3] -19.8% | Potency [4] > 20.6 µM

Cc1ccc(-c2nn(CCC(=O)NCC3CCCO3)c(=O)c3ccccc23)cc1 (stereo not given)
inactive: activity change, negative = inhibition [1] -6.92% | activity change, negative = inhibition [2] -7.06% | activity, negative = inhibition [3] 4.3% | Potency [4] > 20.6 µM

CCCOc1ccccc1C(=O)NCCCC(=O)O
inactive: activity change, negative = inhibition [1] -0.71% | activity change, negative = inhibition [2] -4.04% | activity, negative = inhibition [3] 8.1% | Potency [4] > 20.6 µM

Cc1ccc(NC(=O)c2cc(N3CCOCC3)nc3ccccc23)cc1
inactive: activity change, negative = inhibition [1] -15.5% | activity change, negative = inhibition [2] 19.3% | activity, negative = inhibition [3] -12.2% | Potency [4] > 20.6 µM

CSc1nnc2n(C3CCCCC3)c(=O)c3c4c(sc3n12)CCCC4
inactive: activity change, negative = inhibition [1] 19.1% | activity change, negative = inhibition [2] 3.83% | activity, negative = inhibition [3] 14.1% | Potency [4] > 20.6 µM

CC(=O)c1c(C(C)=O)c(C)n(NC(=O)c2ccncc2)c1C
inactive: activity change, negative = inhibition [1] 2.53% | activity change, negative = inhibition [2] 3.09% | activity, negative = inhibition [3] 17% | Potency [4] > 20.6 µM

Cn1c(N2CCN(c3ccccn3)CC2)nc2c1c(=O)n(Cc1ccccc1Cl)c(=O)n2C
inactive: activity change, negative = inhibition [1] 4.27% | activity change, negative = inhibition [2] 8.29% | activity, negative = inhibition [3] -8.44% | Potency [4] > 20.6 µM

Clc1ccc(COc2ccccn2)c(Cl)c1
inactive: activity change, negative = inhibition [1] 10% | activity change, negative = inhibition [2] -8.68% | activity, negative = inhibition [3] 15.3% | Potency [4] > 20.6 µM

CC1=CC=CN2CC(O)CN=C12 (stereo not given)
inactive: activity change, negative = inhibition [1] 3.58% | activity change, negative = inhibition [2] -0.121% | activity, negative = inhibition [3] 3.52% | Potency [4] > 20.6 µM

CN(C)c1nc2n(c(=S)n1)CCS2
inactive: activity change, negative = inhibition [1] 11.5% | activity change, negative = inhibition [2] 3.88% | activity, negative = inhibition [3] -7.31% | Potency [4] > 20.6 µM

N#CCCSc1nc(N2CCOCC2)c2c(c1C#N)CCCC2
inactive: activity change, negative = inhibition [1] -2.29% | activity change, negative = inhibition [2] 13.2% | activity, negative = inhibition [3] -12.4% | Potency [4] > 20.6 µM

Cn1cc(C(=O)NCN2CCCCC2)c2ccccc21
inactive: activity change, negative = inhibition [1] -2.91% | activity change, negative = inhibition [2] -0.662% | activity, negative = inhibition [3] 3.15% | Potency [4] > 20.6 µM

COC(=O)c1sc(NC(=O)C(C)C)c(C(=O)OC)c1C
inactive: activity change, negative = inhibition [1] -5.18% | activity change, negative = inhibition [2] -9.07% | activity, negative = inhibition [3] 1.94% | Potency [4] > 20.6 µM

CC1(C)CC(=O)C=C(NCCO)C1
inactive: activity change, negative = inhibition [1] 20.8% | activity change, negative = inhibition [2] 2.7% | activity, negative = inhibition [3] 12.6% | Potency [4] > 20.6 µM

C=CCn1c(=S)[nH]c2ccccc2c1=O
inactive: activity change, negative = inhibition [1] -3% | activity change, negative = inhibition [2] 10.1% | activity, negative = inhibition [3] 4.87% | Potency [4] > 20.6 µM

Cc1ccc(C(=O)C2=C(O)C(=O)N(CCN3CCOCC3)C2c2ccccn2)o1 (stereo not given)
inactive: activity change, negative = inhibition [1] -1.65% | activity change, negative = inhibition [2] 8.69% | activity, negative = inhibition [3] 5.67% | Potency [4] > 20.6 µM

CCOC(=O)c1cc(C)n(Cc2cccc(OC)c2OC)c1C
inactive: activity change, negative = inhibition [1] -16.9% | activity change, negative = inhibition [2] -21.6% | activity, negative = inhibition [3] -14.9% | Potency [4] > 20.6 µM

C=CCOc1nc2c(c(=O)n(C)c(=O)n2C)n1Cc1ccccc1Cl
inactive: activity change, negative = inhibition [1] -0.647% | activity change, negative = inhibition [2] -10.1% | activity, negative = inhibition [3] -0.000949% | Potency [4] > 20.6 µM

O=C1C(=O)N(CCN2CCOCC2)C(c2ccccn2)/C1=C(/O)c1ccccc1 (stereo not given)
inactive: activity change, negative = inhibition [1] -4.12% | activity change, negative = inhibition [2] 3.29% | activity, negative = inhibition [3] -1.75% | Potency [4] > 20.6 µM

O=C(O)CCCC(=O)N1CCN(C(c2ccccc2)c2ccccc2)CC1
inactive: activity change, negative = inhibition [1] 1.43% | activity change, negative = inhibition [2] 7.29% | activity, negative = inhibition [3] 0.344% | Potency [4] > 20.6 µM

CC1CCN(c2ncnc3c2cnn3Cc2ccc(Cl)cc2)CC1
inactive: activity change, negative = inhibition [1] -26% | activity change, negative = inhibition [2] -2.2% | activity, negative = inhibition [3] -11.4% | Potency [4] > 20.6 µM

CCCn1nnc(NC(=O)c2cc(Br)cc(Br)c2OC)n1
inactive: activity change, negative = inhibition [1] -4.03% | activity change, negative = inhibition [2] -11.1% | activity, negative = inhibition [3] -4.41% | Potency [4] > 20.6 µM

COc1ccccc1OCC(=O)Nc1ccc(S(=O)(=O)Nc2cc(C)nc(C)n2)cc1
inactive: activity change, negative = inhibition [1] -4.5% | activity change, negative = inhibition [2] -9.32% | activity, negative = inhibition [3] -5.19% | Potency [4] > 20.6 µM
